Source: PubChem (National Center for Advancing Translational Sciences (NCATS))
Pol kappa inh: inhibitors of human DNA polymerase kappa; 400,000 tested, 0.53% active; Q9UBT6; Potency, µM (titrated, usually from 107 µM), usual class: inhibitors; purified Pol kappa, fluorescent DNA synthesis assay, 10 min; AID 588579
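10 nM Pol kappa preincubated 15 min at room temperature with compounds, then reaction started with substrate at 50 nM final. Fluorescence read kinetically at 0 and 10 min; buffer-only wells served as negative control.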
GCN5L2 inh: inhibitors of human GCN5L2 histone acetyltransferase | Q92830 | GCN5L2 HAT assay, ThioGlo1 CoA-SH fluorescence | Potency, µM (highest dose often 58.9 µM), usual class: inhibitors | 390,000 tested, 0.21% active
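Preincubate 20nM GCN5L2 with compound 15 min, RT → add 50uM ThioGlo1 + 75uM H3(1-25) + 70uM acetyl-CoA → read fluorescence 0 and 20 min. Primary qHTS; fluorescent artifacts likely.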
POLH inh: blocks human DNA polymerase eta activity; recombinant Pol eta, fluorescent DNA replication assay; Potency, µM (highest dose often 114 µM), actives largely listed as inhibitors; 390,000 tested, 1.2% active
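Pol eta (10 nM) was preincubated with compounds for 15 min at room temperature, after which fluorescent replication substrate (50 nM final) was added to start the reaction. Fluorescence was read kinetically at 0 and 10 min.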
GLS inhibitor: glutaminase GLS (human) inhibition | O94925 | GLS enzymatic activity, qHTS titration | Potency, µM (titrated, usually from 45.5 µM), actives largely listed as inhibitors | 410,000 tested, 0.21% active
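hKGA; 45 mM KH2PO4 pH 8.2 + 0.02% Tween-20; cpd via pin tool; 1 mM Gln soln; GluOx/HRP/Amplex Red; RT 30 min; fluor. t0 & final.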
Pol iota inh: DNA polymerase iota (human) inhibition | Pol iota fluorescent replication assay, 10 min | Potency, µM (top dose mostly 115 µM), hits mostly inhibitors | 390,000 tested, 1% active
Target sequence (Q9UNA4 whole entry, looked up): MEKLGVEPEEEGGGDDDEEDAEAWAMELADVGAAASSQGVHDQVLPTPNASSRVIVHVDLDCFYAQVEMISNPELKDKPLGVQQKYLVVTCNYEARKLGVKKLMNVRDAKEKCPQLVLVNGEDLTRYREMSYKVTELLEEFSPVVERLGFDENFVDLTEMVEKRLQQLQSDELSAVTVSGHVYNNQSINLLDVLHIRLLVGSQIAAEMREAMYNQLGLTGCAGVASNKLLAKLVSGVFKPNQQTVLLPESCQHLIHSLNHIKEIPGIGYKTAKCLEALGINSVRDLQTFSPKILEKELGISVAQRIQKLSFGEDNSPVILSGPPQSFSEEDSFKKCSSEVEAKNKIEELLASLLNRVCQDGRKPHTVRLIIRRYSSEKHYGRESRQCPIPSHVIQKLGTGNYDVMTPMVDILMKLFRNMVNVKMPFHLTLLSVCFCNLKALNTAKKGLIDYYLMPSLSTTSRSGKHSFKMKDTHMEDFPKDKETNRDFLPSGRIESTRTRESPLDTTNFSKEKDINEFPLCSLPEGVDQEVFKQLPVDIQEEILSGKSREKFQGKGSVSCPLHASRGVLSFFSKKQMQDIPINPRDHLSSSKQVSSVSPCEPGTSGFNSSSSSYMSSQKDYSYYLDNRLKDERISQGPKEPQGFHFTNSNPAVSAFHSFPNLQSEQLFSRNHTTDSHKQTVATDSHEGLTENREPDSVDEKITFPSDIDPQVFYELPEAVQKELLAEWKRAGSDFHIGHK
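Pol iota at 10 nM preincubated 15 min with compounds at room temperature; reaction started with fluorescent substrate, 50 nM final. Fluorescence read kinetically at 0 and 10 min; buffer-only wells as negative control.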
POLB inh: blocks human DNA polymerase beta activity. 340,000 tested, 1.3% active. Pol beta primer extension/strand displacement, fluorescence kinetic. Potency, µM (highest dose often 114 µM), actives largely listed as inhibitors
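Pol beta (10 nM) and compounds were preincubated 15 min at room temperature, then 50 nM substrate (final) started primer extension/strand displacement. Reads were taken at 0 and 10 min; concentration-response data were fitted to a four-parameter Hill equation.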
Hits are given with their value; ! = not confirmed by another sample; [ ] = remark or other dose. Sampled rows, rich in hits. Any-hit rate of the full collection: about 2.4%. The call rests on the fitted dose curve; in most records, active means well fitted inhibition curve with a large enough effect; inconclusive means small, poorly fitted or top-dose-only effect, or another doubt; inactive means no such curve, though single readings can be large or run the other way.

What do the screens show for `COc1ccc(CC(=O)NCc2nc3cccnc3n2Cc2ccc(C)cc2)cc1`?
Pol kappa inh: inactive; GCN5L2 inh: inactive; POLH inh: inactive; GLS inhibitor: inactive; Pol iota inh: inactive; POLB inh: inactive

What do the screens show for `Cc1ccc(S(=O)(=O)N2CCN(C(=O)Cc3ccc(S(=O)(=O)N4CCOCC4)s3)CC2)cc1`?
Pol kappa inh: inactive; GCN5L2 inh: inactive; POLH inh: inactive; GLS inhibitor: inactive; Pol iota inh: inactive; POLB inh: inactive

Results for Cc1ccc(C)c(NC(=O)Cn2nnc(C(=O)NCc3ccccc3Cl)c2N)c1 ?
Pol kappa inh: inactive; GCN5L2 inh: inactive; POLH inh: inactive; GLS inhibitor: inactive; Pol iota inh: inconclusive; POLB inh: 35µM

Results for Cc1ccc2c(N)c(C)ccc2c1 ?
Pol kappa inh: inactive; GCN5L2 inh: inactive; POLH inh: inactive; GLS inhibitor: inactive; Pol iota inh: inactive; POLB inh: inactive

What do the screens show for `COc1cc(NC(=O)c2ccccc2)ccc1NC(=O)c1cc2ccccc2o1`?
Pol kappa inh: inactive; GCN5L2 inh: inactive; POLH inh: inactive; GLS inhibitor: inactive; Pol iota inh: inactive; POLB inh: inactive

How did O=c1cc(-c2ccccc2)oc2ccc3ccccc3c12 do in these assays?
POLH inh: inactive; GLS inhibitor: inactive

How did CC(=O)OCC(=O)[C@@]1(O)[C@H](C)C[C@H]2C3C[C@H](F)C4=CC(=O)C=CC4(C)C3[C@@H](O)CC21C (stereo partly specified) do in these assays?
GLS inhibitor: inactive

What do the screens show for `O=C(O)c1cc(N=Nc2ccc(-c3ccc(N=Nc4ccc(O)c(C(=O)O)c4)cc3)cc2)ccc1O`?
Pol kappa inh: 6µM; GCN5L2 inh: 3.2µM

How did Cc1cccc(/C=N/NC(=O)c2ccccc2OCc2cccc(Br)c2)n1 do in these assays?
Pol kappa inh: inactive; GCN5L2 inh: inactive; POLH inh: inactive; GLS inhibitor: inconclusive; Pol iota inh: inactive; POLB inh: inactive

Results for O=C(NCCc1cn2ccccc2n1)c1cc(COc2ccc3ncccc3c2)on1 ?
Pol kappa inh: inactive; GCN5L2 inh: inactive; POLH inh: inactive; GLS inhibitor: inactive; Pol iota inh: inactive; POLB inh: 40µM

What do the screens show for `O=C(Nc1ccc(NC(=O)C2CC2)cn1)c1ccccc1`?
Pol kappa inh: inactive; GCN5L2 inh: inactive; POLH inh: inactive; GLS inhibitor: inactive; Pol iota inh: inactive; POLB inh: inactive

Results for COc1cc(/C=C/C(=O)c2ccc3c(c2)OCO3)cc(Cl)c1O ?
Pol kappa inh: inconclusive; GCN5L2 inh: inactive; POLH inh: 40µM; GLS inhibitor: inactive; Pol iota inh: 20µM; POLB inh: 40µM

How did O=C(c1cc2ccccc2cc1O)N1CCN(c2ccc([N+](=O)[O-])cc2)CC1 do in these assays?
Pol kappa inh: inactive; GCN5L2 inh: inactive; POLH inh: inactive; GLS inhibitor: inactive; Pol iota inh: 89.1µM

How did CN(C)c1cccc(C(=O)N2CCC(c3ccncc3)CC2)c1 do in these assays?
Pol kappa inh: inactive; GCN5L2 inh: inactive; POLH inh: inactive; GLS inhibitor: inactive; Pol iota inh: inactive; POLB inh: inactive

How did CC1(C)C(C(=O)O)N2C(=O)CC2S1(=O)=O (stereo unspecified) do in these assays?
Pol kappa inh: inactive; GCN5L2 inh: inactive; GLS inhibitor: inactive

How did Cc1ccccc1OCC(=O)NNC(=O)c1ccc(-c2ccccc2)cc1 do in these assays?
Pol kappa inh: inactive; GCN5L2 inh: inactive; POLH inh: inactive; GLS inhibitor: inactive; Pol iota inh: 79.4µM; POLB inh: inconclusive

Results for O=C(Nc1cc(C(F)(F)F)ccc1Cl)C1CCN(c2nnc(-n3cccc3)s2)CC1 ?
Pol kappa inh: inactive; GCN5L2 inh: inactive; POLH inh: inconclusive; GLS inhibitor: inactive; Pol iota inh: inconclusive; POLB inh: 3.98µM

How did O=C(O)c1c2c(nc3ccc(F)cc13)CCC2 do in these assays?
Pol kappa inh: inactive; GCN5L2 inh: inactive; POLH inh: inactive; GLS inhibitor: inactive; Pol iota inh: inactive; POLB inh: inactive

How did Cc1[nH]n(-c2ccccc2)c(=O)c1C(c1ccc(C(=O)O)cc1)c1c(C)[nH]n(-c2ccccc2)c1=O do in these assays?
Pol kappa inh: inactive; GCN5L2 inh: inactive; POLH inh: inactive; GLS inhibitor: inactive; Pol iota inh: 1.4µM; POLB inh: inactive

Results for C=CCNc1nc(C(=O)OCC(=O)c2ccccc2)cs1 ?
Pol kappa inh: inactive; GCN5L2 inh: inconclusive; POLH inh: inactive; GLS inhibitor: inactive; Pol iota inh: inconclusive; POLB inh: inactive

Results for COc1cccc(C(=O)Nc2c(C(=O)N3CCN(c4ccc(F)cc4)CC3)oc3ccccc23)c1 ?
Pol kappa inh: inactive; GCN5L2 inh: inactive; POLH inh: inactive; GLS inhibitor: inactive; Pol iota inh: inactive; POLB inh: inactive

How did Cc1cccc(/C=N/NC(=O)c2cc(Br)ccc2OCc2ccccc2)n1 do in these assays?
Pol kappa inh: inactive; GCN5L2 inh: inactive; POLH inh: inactive; GLS inhibitor: inactive; Pol iota inh: inconclusive; POLB inh: 45µM

Results for O=C(Nc1ccc(C(=O)Nc2ccc(C(=O)Nc3ccc(S(=O)(=O)O)c4cc(S(=O)(=O)O)cc(S(=O)(=O)O)c34)cc2)cc1)Nc1ccc(C(=O)Nc2ccc(C(=O)Nc3ccc(S(=O)(=O)O)c4cc(S(=O)(=O)O)cc(S(=O)(=O)O)c34)cc2)cc1 ?
Pol kappa inh: 0.141µM; GCN5L2 inh: 15.8µM!

How did COc1ccc(OC)c(/C=c2\sc3nc(-c4cccs4)nn3c2=O)c1 do in these assays?
Pol kappa inh: inactive; GCN5L2 inh: inactive; POLH inh: inconclusive; GLS inhibitor: inactive; Pol iota inh: inactive; POLB inh: inconclusive

Results for CN(C)CCNC(=O)c1cccc2nc3c(ccc4ccccc43)nc12 ?
Pol kappa inh: inconclusive; POLH inh: inconclusive; GLS inhibitor: inactive; Pol iota inh: 79µM

Results for CCc1ccc(C(=O)C(C)CN2CCCCC2)cc1 (stereo unspecified) ?
Pol kappa inh: inactive[19.4 µM]; GCN5L2 inh: inactive; GLS inhibitor: inactive

How did NCCCC[C@@H]1NC(=O)c2cc([N+](=O)[O-])cc(F)c2NCCCC[C@@H](C(N)=O)NC(=O)CNC1=O do in these assays?
Pol kappa inh: inactive; GCN5L2 inh: inactive; POLH inh: inactive; GLS inhibitor: inactive; Pol iota inh: inactive; POLB inh: inactive

What do the screens show for `CCOc1ccc(C2Nc3cccc4cccc(c34)N2)cc1OC`?
Pol kappa inh: inactive; GCN5L2 inh: inactive; POLH inh: inconclusive; GLS inhibitor: inactive; Pol iota inh: inconclusive; POLB inh: inactive

What do the screens show for `O=C(/C=C/c1ccc(Cl)cc1)NC(=S)Nc1ccccc1C(=O)O`?
Pol kappa inh: inactive; GCN5L2 inh: inactive; POLH inh: 56µM; GLS inhibitor: inactive; Pol iota inh: inconclusive; POLB inh: inconclusive
